Results from PubChem BioAssay (NCATS).
Records with an inconclusive call do not appear. Values without a mark were called inactive. The source made the active and inactive calls. Calls come from the whole dose curve; as a rule, active = well fitted activation curve with a large enough effect; inconclusive = small, poorly fitted or top-dose-only effect; inactive = no such curve, though single readings can be large or run the other way.

Experiment: qHTS for activators of Nrf2/ARE signaling pathway screened against the NCATS CANVASS Library (AID 1347391); note: nearly all actives have a fitted effect of over 60% in size; for activation: 0% is about no effect
Conditions: ARE-bla HepG2, beta-lactamase reporter, 16 h; series mostly up to 46.1 µM; activation: at the top concentration
Outline: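 Plate ARE-bla HepG2 cells at 2000/well and let them settle 5 h. Pin-transfer compounds in DMSO, incubate 16 h at 37C. Load CCF4 for 2 h at room temperature and read blue/green fluorescence.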
Potency is the fitted concentration of half-maximal effect.

| SMILES | Potency | activation [%] |
| --- | --- | --- |
| O=C1CC2OCC=C3CN4C5CC3C2[C@@H]2N1c1ccccc1[C@]52C[C@@H]4C1=C[C@H]2C3CC4N(CC[C@@]45c4ccccc4N(C1=O)[C@@H]25)C/C3=C/CO (stereo not given in full) | 1.66 µM (active) |  |
| CCC(=O)CCCCC[C@@H]1NC(=O)[C@H]2CCCCN2C(=O)[C@H](C(C)C)NC(=O)[C@H](Cc2cn(OC)c3ccccc23)NC1=O |  | -11.6 |
| C/C(=C\[C@H](C)C(=O)CCCC1CC(=O)NC(=O)C1)[C@@H]1OC(=O)/C=C/CC/C=C/[C@H](O)[C@@H](O)[C@@H]1C |  | -35.5 |
| C/C=C(/C)c1c(Cl)c(O)c(C)c2c1Oc1c(Cl)c(O)c(Cl)c(C)c1C(=O)O2 |  | -53.1 |
| C=C[C@@]1(C)CC[C@@H]([C@H](C)C(=O)/C=C/C(C)(C)O)O1 | 13.2 µM (active) |  |
| C=CC(CCCCC)C1C(=O)NC(=O)C1C(=O)C1C(/C=C/C)C=CC2CC(C(=O)O)CC(C)C21 (stereo not given) | 3.31 µM (active) |  |
| C=C1CC[C@@H](O[C@H]2C[C@@](O)([C@H](C)NC(=O)c3[nH]c(C)c(Cl)c3Cl)[C@H](O)[C@@H](C)O2)[C@@H]2C=C[C@H](C)C(/C(O)=C3/C(=O)[C@H](C(C)C)N([C@@H]4O[C@H](C)[C@H](OC(N)=O)[C@H](OC(C)=O)[C@@H]4OC)C3=O)[C@@H]12 (stereo not given in full) |  | 12 |
| O=c1cc(-c2ccc(O)c(O)c2)oc2cc(O[C@@H]3O[C@H](CO)[C@@H](O)[C@H](O)[C@H]3O)cc(O)c12 |  | -15.1 |
| C[n+]1cc2cc(C(N)=O)[nH]c3c(=N)c(Cl)c(N)c1c23 |  | 14.7 |
| CC(=O)Oc1cc2c(c(OC(C)=O)c1C1CCc3cc(Cl)c(Cl)n31)C(=O)n1c-2cc(Cl)c1Cl (stereo not given) |  | -45.9 |
